Our source for the Potency values is PubChem BioAssay AID488913 (National Center for Advancing Translational Sciences (NCATS), 2010).

The nature of the assay: Confirmation Concentration-Response Assay for lipid storage modulators: for probe SAR. The settings on record: Drosophila S3 cells, BODIPY lipid droplet fluorescence, 18-24 h; series mostly up to 46.1 µM. The text has this:
NIH Molecular Libraries Probe Production Centers Network [MLPCN] NIH Chemical Genomics Center [NCGC] MLPCN Grant: 1 R03 MH085686-01 Assay Submitter (PI): Beller, Mathias; Max-Planck-Institut fur Biophysikalische Chemie NCGC Assay Overview: Storing lipids as a reservoir for energy or the anabolism of elementary metabolites is a common feature of probably all cells and is conserved from bacteria to humans. The universal cellular lipid storage organelle is the so-called lipid storage droplet (LD). Although ubiquitous, LDs share a simple structure composed of a hydrophobic core that harbors the storage lipids, which is shielded by a droplet-specific phospholipid monolayer to which proteins are attached. The current model of LD biogenesis involves an incorporation of the lipid core into the membrane leaflets of the endoplasmic reticulum (ER) followed by a subsequent budding-like maturation of a LD, which ultimately pinches off. Once released, LD volume can increase by localized lipogenesis or fusion of existing droplets. Storage lipids are re-mobilized enzymatically by lipase activity. Lipase regulation in the adipocyte is heavily studied and involves multiple components including catecholamine signaling, the LD-associated proteins Perilipin and comparative gene identification-58 (CGI-58) and at least two lipases named hormone sensitive lipase (HSL) and adipocyte triglyceride lipase (ATGL). LD regulation outside of the adipocyte is poorly understood and only few components are known. However, there is an urgent need to learn more about ectopic fat depots as mislocalized storage of lipids, for example in the liver or muscle, is an eminent health problem associated with insulin resistance or the metabolic syndrome. We developed a laser-scanning cytometer assay to enable 1,536-well screening and combined the results of the small molecules screen with an RNAi database based on lipid storage.
We dispensed 4 uL of cells at 1.25 x 10^6 cells/mL into LoBase Aurora COC 1,536-well plates (black walled, clear bottom) with a bottle-valve solenoid-based dispenser (Aurora) to obtain 5,000 cells/well. Triacsin C (Sigma-Aldrich T-4540), an inhibitor of long-chain fatty acyl CoA synthetase that blocks synthesis of triglycerides, was used as a positive control for lipid under-storage. […] Fluorescence was detected by excitation of the fluorophores with a 488-nm laser on an Acumen Explorer (TTP Lab Tech). […] Cells were detected using channel 3 (575- 640 nm) with 5-um width and 100-um depth filters. The ratio of the total intensity in PMT channel 1 over total intensity of channel 3 was also calculated. […]

Results filed as inconclusive are left out. Activity calls are given as the source filed them. Calls follow the shape of the dose curve; as a rule, active = well fitted inhibition curve with a large enough effect; inconclusive = small, poorly fitted or top-dose-only effect, or effect the other way; inactive = no such curve, though single readings can be large or run the other way.

For `CCOC(=O)C1CCN(C(=O)C2(NC(=O)Nc3ccccc3Cl)CCCC2)CC1`, the Potency was 787 nM (active).

For `CCC/C=C/C/C=C/C=C/C=N/NN=O`, the Potency was 791 nM (active).

Consider `CCOc1ccc(CCNC(=O)c2cc3sccc3n2Cc2ccc(F)cc2F)cc1OCC`, for which the Potency was 56 nM (active). In the case of `CCOc1ccc(CCNC(=O)c2ccccc2)cc1OCC`, the Potency entry is “inactive”.
